Experimental data reported in the supplement of paper PMC10849652.
Targets with a hit are over-represented here; the source holds about 8,800 in all. About 0.5% of all pairs of compound and target were hits.

Columns and labels:
Test in all cases: log2 fold change, soluble protein after heating vs DMSO (PISA); higher = thermal stabilisation; K562 lysate, 10 uM; active = over 0.2 and 3.5 SD of the protein, either way, in both replicates (recomputed)
[1] = compound: C1=CC=C(C=C1)[C@H](COC2=CC3=C(C=C2)NC(=O)N3)NC(=O)C4=CC=CN(C4=O)CC5=CC(=C(C=C5)F)F
How it was run: (§1)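 The values are log-two fold changes in thermal stability compared with solvent controls and come from duplicates. They were obtained by TMTpro 16plex LC-MS/MS, with channel sums equalised, on the supernatant after 21,000xg for 90 min. That supernatant came from crude K562 extract at 1 mg/mL protein treated with 10 μM compound for 30 min, heated for 3 min across 48°C-58°C, pooled and brought to 0.5% NP-40 at 4°C.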

[2] = compound: CC1=C(SC2=C1C(=N[C@H](C3=NN=C(N32)C)CC(=O)N)C4=CC=C(C=C4)Cl)C
How it was run: as §1

[3] = compound: CC1=C2C(=CC=C1)N=C(N(C2=O)C3=CC=CC=C3C)CN4C=NC5=C(N=CN=C54)N
How it was run: as §1

[4] = compound: Cc1sc2c(c1C)C(c1ccc(Cl)cc1)=N[C@@H](CC(=O)OC(C)(C)C)c1nnc(C)n1-2
How it was run: as §1

[5] = compound: c1ccc([C@@H]2C[C@H]2NC2CCNCC2)cc1
How it was run: as §1

Measured: log2 fold change

SFN (UniProt P31947)
inactive: [1] 0.039 | [2] -0.033 | [3] -0.023 | [4] 0.041 | [5] 0.046

SKA3 (UniProt Q8IX90)
inactive: [1] -0.008 | [2] -0.002 | [3] -0.009 | [4] -0.016 | [5] -0.02

SMC1B isoform 3 (UniProt Q8NDV3)
inactive: [1] 0.009 | [2] 0.076 | [3] 0.12 | [4] -0.063

SLC11A2 isoform 3 (UniProt P49281)
inactive: [1] -0.081 | [2] -0.017 | [3] 0.016 | [4] -0.01 | [5] 0.003

SSB (UniProt E7ERC4)
inactive: [1] -0.137 | [2] 0.12 | [3] 0.186 | [4] -0.105 | [5] 0.444

SNX6, A0A0A0MRI2
inactive: [1] 0.014 | [2] 0.006 | [3] 0.016 | [4] 0.017 | [5] 0.115

SPATA5 (UniProt Q8NB90)
inactive: [1] -0.024 | [2] -0.005 | [3] 0.026 | [4] 0.008 | [5] 0.02

STUB1 (UniProt Q9UNE7)
Sequence of UniProt Q9UNE7 (Q9UNE7 whole entry, looked up): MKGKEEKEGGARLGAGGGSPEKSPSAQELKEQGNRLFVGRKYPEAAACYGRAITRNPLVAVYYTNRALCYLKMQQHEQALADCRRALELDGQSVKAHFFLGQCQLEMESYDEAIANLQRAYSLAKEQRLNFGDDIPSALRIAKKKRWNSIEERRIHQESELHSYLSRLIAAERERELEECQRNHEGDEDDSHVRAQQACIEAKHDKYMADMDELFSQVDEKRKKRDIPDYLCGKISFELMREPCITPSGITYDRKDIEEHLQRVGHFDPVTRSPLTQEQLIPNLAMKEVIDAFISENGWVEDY
inactive: [1] -0.04 | [2] 0.036 | [3] -0.006 | [4] 0.035 | [5] 0.02

SYNE2 isoform 2 (UniProt Q8WXH0)
inactive: [1] -0.037 | [2] 0.044 | [3] 0.02 | [4] -0.065 | [5] -0.416

TARBP1 (UniProt Q13395)
inactive: [1] -0.108 | [2] -0.025 | [3] 0.112 | [4] 0.016 | [5] 0.053

SH3GL3 isoform 3 (UniProt Q99963)
inactive: [1] 0.024 | [2] 0.033 | [3] 0.133 | [4] -0.169 | [5] -0.416

SPAG1 (UniProt Q07617)
inactive: [1] -0.046 | [2] -0.327 | [3] 0.081

SYF2 (UniProt O95926)
inactive: [1] 0.021 | [2] -0.102 | [3] 0.001 | [4] 0.015 | [5] -0.024

SPR (UniProt P35270)
inactive: [1] 0.113 | [2] -0.031 | [3] -0.027 | [4] -0.034 | [5] -0.067

SRSF7 (UniProt Q16629)
inactive: [1] -0.005 | [2] 0.023 | [3] 0.04 | [4] 0.025 | [5] -0.045

SPA17 (UniProt Q15506)
inactive: [1] 0.057 | [2] -0.064 | [3] -0.006 | [4] -0.132 | [5] -0.364

STIM1 (UniProt Q13586)
inactive: [1] -0.048 | [2] -0.008 | [3] 0.049 | [4] 0.028 | [5] 0.048

SMAD9 (UniProt O15198)
inactive: [1] 0.102 | [2] -0.074 | [3] 0.058 | [4] -0.099 | [5] 0.042

SSU72 (UniProt Q9NP77)
inactive: [1] 0.014 | [2] 0.017 | [3] 0.078 | [4] 0.004 | [5] -0.17

STMN3 (UniProt Q9NZ72)
Sequence of UniProt Q9NZ72 (Q9NZ72 whole entry, looked up): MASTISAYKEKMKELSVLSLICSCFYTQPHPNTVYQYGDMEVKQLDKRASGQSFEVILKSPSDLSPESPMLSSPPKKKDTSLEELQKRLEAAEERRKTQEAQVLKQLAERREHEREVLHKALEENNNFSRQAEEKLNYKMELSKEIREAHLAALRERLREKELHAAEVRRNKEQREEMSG
inactive: [1] 0.046 | [2] -0.053 | [3] 0.065 | [4] -0.061

SOAT1 (UniProt P35610)
active: [4] 0.282
inactive: [1] 0.041 | [2] -0.002 | [3] -0.008 | [5] -0.06

SMC4 (UniProt C9JJ64)
inactive: [1] -0.189 | [2] 0.179

SMAD2 (UniProt Q15796)
inactive: [1] -0.006 | [2] 0.024 | [3] -0.104 | [4] 0.023 | [5] 0

SMYD3 (UniProt Q9H7B4)
Sequence of UniProt Q9H7B4 (Q9H7B4 whole entry, looked up): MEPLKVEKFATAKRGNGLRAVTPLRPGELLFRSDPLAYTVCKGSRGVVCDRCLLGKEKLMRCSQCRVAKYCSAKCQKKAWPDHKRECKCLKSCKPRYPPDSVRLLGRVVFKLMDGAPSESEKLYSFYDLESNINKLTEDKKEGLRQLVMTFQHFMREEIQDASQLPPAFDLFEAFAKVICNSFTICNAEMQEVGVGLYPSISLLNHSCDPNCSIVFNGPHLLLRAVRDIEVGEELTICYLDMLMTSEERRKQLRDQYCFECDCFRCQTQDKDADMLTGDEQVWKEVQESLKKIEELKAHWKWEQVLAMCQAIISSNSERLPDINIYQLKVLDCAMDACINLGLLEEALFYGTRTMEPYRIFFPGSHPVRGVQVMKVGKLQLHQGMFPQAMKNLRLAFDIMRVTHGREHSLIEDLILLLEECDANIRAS
inactive: [1] 0.028 | [2] 0.05 | [3] 0.035 | [4] -0.001

SMG7 (UniProt Q92540)
inactive: [1] 0.008 | [2] 0.019 | [3] 0.147 | [4] -0.014 | [5] 0.029

TAOK2 (UniProt Q9UL54)
inactive: [1] -0.033 | [2] 0.118 | [3] -0.001 | [4] 0.242 | [5] -0.105

STK11IP (UniProt Q8N1F8)
Sequence of UniProt Q8N1F8 (Q8N1F8 whole entry, looked up): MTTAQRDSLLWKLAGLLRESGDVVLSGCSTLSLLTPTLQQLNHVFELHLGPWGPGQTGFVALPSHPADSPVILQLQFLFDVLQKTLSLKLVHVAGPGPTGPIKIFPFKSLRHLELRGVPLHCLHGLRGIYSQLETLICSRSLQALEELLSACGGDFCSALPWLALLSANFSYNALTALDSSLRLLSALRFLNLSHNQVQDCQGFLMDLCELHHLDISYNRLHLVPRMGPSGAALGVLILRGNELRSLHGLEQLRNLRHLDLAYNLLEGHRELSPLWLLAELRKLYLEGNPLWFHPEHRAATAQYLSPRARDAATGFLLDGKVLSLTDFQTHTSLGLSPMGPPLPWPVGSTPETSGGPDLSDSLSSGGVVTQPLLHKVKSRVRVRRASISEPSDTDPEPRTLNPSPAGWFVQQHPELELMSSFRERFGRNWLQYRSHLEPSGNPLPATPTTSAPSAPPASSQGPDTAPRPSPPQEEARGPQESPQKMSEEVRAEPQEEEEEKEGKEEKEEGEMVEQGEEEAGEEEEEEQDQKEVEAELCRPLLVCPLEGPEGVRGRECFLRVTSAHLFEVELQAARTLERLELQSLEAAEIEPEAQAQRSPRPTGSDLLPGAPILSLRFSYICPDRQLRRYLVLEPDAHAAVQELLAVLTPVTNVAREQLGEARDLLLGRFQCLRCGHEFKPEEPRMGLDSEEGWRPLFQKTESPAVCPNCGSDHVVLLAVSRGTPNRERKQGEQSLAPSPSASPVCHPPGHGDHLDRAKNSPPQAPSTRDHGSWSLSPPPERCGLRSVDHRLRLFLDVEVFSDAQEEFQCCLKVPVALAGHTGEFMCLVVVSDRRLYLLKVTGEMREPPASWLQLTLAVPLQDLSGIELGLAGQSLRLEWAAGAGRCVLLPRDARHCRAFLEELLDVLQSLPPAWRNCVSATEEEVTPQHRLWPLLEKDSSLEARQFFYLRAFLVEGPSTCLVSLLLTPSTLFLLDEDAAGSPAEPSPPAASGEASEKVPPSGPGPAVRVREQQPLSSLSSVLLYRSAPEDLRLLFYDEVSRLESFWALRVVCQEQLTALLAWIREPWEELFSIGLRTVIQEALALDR
inactive: [1] 0.002 | [2] 0.072 | [3] 0.019 | [4] 0.019 | [5] 0.015

SLC25A44 (UniProt Q96H78)
Sequence of UniProt Q96H78 (Q96H78 whole entry, looked up): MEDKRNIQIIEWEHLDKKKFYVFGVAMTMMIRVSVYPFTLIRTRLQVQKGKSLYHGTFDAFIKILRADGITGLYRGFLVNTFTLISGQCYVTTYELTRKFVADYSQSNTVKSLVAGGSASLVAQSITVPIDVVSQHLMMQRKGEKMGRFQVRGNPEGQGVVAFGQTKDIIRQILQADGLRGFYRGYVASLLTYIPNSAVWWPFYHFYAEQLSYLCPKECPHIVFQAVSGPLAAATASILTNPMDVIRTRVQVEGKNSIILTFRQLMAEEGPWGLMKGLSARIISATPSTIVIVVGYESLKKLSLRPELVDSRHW
inactive: [1] 0.042 | [2] -0.044 | [3] -0.014 | [4] -0.004 | [5] -0.17

SNRPD2 (UniProt P62316)
inactive: [1] 0.039 | [2] -0.021 | [3] 0.028 | [4] -0.009 | [5] -0.068

SULT1A1 (UniProt P50225)
Sequence of UniProt P50225 (P50225 whole entry, looked up): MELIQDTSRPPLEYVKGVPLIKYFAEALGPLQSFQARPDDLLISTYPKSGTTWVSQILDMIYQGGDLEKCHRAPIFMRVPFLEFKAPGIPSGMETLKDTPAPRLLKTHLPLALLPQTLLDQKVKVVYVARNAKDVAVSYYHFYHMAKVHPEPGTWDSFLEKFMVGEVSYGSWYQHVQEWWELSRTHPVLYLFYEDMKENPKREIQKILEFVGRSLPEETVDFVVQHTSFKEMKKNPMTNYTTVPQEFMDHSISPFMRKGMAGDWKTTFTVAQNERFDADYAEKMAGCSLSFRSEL
inactive: [1] -0.022 | [2] -0.02 | [3] 0 | [4] 0.051 | [5] 0.088

SPATA5L1 (UniProt Q9BVQ7)
inactive: [1] -0.019 | [2] 0.036 | [3] 0.006 | [4] -0.007 | [5] -0.039

SLC12A6 (UniProt Q9UHW9)
inactive: [1] 0.006 | [2] 0.017 | [3] 0.017 | [4] 0.036 | [5] 0.008

SRSF9 (UniProt Q13242)
inactive: [1] 0.015 | [2] 0.024 | [3] -0.076 | [4] 0.06 | [5] -0.014

SPC25 (UniProt Q9HBM1)
Sequence of UniProt Q9HBM1 (Q9HBM1 whole entry, looked up): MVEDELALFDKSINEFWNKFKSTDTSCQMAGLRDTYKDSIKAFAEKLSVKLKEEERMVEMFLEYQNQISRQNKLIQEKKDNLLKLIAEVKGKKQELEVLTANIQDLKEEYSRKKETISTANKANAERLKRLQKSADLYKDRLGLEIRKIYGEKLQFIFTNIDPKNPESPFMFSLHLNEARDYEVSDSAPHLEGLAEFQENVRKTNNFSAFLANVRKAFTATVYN
inactive: [1] 0.055 | [2] 0.044 | [3] 0.029 | [4] 0.022 | [5] 0.039

SMARCAD1 isoform 2 (UniProt Q9H4L7)
inactive: [1] -0.006 | [2] -0.036 | [3] 0.014 | [4] 0.014 | [5] 0.035

SOX5 (UniProt P35711)
inactive: [1] -0.092 | [2] -0.052 | [3] 0.076 | [4] -0.005 | [5] 0

SPHK1 isoform 2 (UniProt Q9NYA1)
Sequence of UniProt Q9NYA1 (Q9NYA1 whole entry, looked up): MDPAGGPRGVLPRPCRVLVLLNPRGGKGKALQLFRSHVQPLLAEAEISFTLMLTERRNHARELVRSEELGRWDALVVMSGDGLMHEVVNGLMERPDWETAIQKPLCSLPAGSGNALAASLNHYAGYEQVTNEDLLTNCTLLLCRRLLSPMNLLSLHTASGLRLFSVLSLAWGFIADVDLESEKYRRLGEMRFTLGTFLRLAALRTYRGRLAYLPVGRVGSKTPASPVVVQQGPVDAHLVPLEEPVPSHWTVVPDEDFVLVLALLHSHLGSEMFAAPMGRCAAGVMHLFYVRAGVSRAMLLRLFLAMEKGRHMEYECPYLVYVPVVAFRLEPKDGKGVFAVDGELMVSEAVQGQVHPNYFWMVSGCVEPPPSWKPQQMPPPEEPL
inactive: [1] -0.014 | [2] -0.034 | [3] -0.038 | [4] -0.003 | [5] 0.092

SMC3 (UniProt Q9UQE7)
inactive: [1] -0.002 | [2] 0.011 | [3] -0.011 | [4] 0.037 | [5] 0.022

SPAG5 (UniProt Q96R06)
inactive: [1] 0.006 | [2] 0.004 | [3] 0.021 | [4] 0.013 | [5] 0.026

SNRPD3 (UniProt P62318)
inactive: [1] -0.02 | [2] -0.011 | [3] 0.022 | [4] -0.027 | [5] -0.118

SQLE (UniProt Q14534)
inactive: [1] 0.044 | [2] 0.054 | [3] -0.099 | [4] 0.012 | [5] 0.031

TARDBP (UniProt Q13148)
Sequence of UniProt Q13148 (Q13148 whole entry, looked up): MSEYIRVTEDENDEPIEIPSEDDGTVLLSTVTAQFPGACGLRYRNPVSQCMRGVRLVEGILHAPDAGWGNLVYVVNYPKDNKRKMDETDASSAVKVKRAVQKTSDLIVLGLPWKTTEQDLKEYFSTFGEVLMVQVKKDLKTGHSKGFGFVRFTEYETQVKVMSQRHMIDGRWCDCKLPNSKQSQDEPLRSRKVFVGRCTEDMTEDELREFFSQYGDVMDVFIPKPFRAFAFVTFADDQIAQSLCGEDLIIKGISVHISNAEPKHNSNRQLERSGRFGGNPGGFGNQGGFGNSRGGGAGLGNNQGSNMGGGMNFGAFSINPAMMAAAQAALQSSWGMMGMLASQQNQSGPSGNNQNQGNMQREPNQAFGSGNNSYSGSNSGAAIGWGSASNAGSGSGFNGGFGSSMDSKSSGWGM
inactive: [1] -0.094 | [2] -0.012 | [3] 0.067 | [4] -0.145 | [5] -0.041

SMC2 (UniProt O95347)
inactive: [1] -0.007 | [2] 0.018 | [3] 0.016 | [4] 0.003 | [5] 0.069

STK25 (UniProt O00506)
inactive: [1] -0.05 | [2] 0.035 | [3] -0.062 | [4] 0.053 | [5] -0.048

SNW1 (UniProt Q13573)
inactive: [1] 0.018 | [2] -0.002 | [3] -0.009 | [4] 0.022 | [5] 0.048

SHCBP1 (UniProt Q8NEM2)
Sequence of UniProt Q8NEM2 (Q8NEM2 whole entry, looked up): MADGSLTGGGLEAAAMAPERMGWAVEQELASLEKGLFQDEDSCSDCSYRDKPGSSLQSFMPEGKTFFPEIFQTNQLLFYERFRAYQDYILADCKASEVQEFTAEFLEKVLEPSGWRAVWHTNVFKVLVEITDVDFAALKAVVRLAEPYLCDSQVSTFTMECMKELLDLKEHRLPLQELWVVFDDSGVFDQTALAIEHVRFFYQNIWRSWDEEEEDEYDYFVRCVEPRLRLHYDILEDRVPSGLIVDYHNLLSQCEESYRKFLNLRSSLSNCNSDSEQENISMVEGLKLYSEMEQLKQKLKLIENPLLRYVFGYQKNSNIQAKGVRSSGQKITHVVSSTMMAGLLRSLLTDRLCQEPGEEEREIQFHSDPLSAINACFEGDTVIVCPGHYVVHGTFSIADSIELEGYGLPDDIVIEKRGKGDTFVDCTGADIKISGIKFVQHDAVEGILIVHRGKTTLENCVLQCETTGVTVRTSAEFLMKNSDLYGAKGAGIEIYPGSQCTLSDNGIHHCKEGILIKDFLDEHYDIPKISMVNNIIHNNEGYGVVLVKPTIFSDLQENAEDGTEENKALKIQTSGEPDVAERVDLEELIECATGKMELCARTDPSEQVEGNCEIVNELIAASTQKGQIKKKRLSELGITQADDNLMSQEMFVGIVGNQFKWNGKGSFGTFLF
inactive: [1] 0.056 | [2] 0.012 | [3] -0.032 | [4] -0.022 | [5] -0.039

TAPT1 (UniProt Q6NXT6)
inactive: [1] -0.004 | [2] -0.023 | [3] 0.092 | [4] -0.07 | [5] -0.128

SPATS2 (UniProt Q86XZ4)
Sequence of UniProt Q86XZ4 (Q86XZ4 whole entry, looked up): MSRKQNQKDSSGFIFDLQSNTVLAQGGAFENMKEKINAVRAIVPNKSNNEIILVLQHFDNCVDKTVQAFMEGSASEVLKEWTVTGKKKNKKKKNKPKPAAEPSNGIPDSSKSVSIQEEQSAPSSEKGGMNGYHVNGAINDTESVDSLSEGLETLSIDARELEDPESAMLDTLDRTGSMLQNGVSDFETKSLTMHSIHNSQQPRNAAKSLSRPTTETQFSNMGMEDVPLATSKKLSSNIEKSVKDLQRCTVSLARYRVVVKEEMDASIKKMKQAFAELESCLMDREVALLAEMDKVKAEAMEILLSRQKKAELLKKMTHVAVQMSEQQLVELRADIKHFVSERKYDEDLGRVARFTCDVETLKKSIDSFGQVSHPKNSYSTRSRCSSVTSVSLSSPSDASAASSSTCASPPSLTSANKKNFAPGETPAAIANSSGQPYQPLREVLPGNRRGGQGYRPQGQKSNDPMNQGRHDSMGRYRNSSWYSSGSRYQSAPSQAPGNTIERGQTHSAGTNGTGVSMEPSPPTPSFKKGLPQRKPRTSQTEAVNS
inactive: [1] 0.042 | [2] -0.035 | [3] 0.061 | [4] -0.014 | [5] -0.07

SMC6 (UniProt Q96SB8)
inactive: [1] -0.049 | [2] 0.006 | [3] 0.014 | [4] -0.036 | [5] -0.047

SRGN (UniProt P10124)
inactive: [1] 0.101 | [2] 0.14 | [3] 0.063 | [4] -0.03 | [5] -0.196

SYPL1 (UniProt Q16563)
inactive: [1] -0.075 | [2] 0.003 | [3] -0.01 | [4] -0.041 | [5] -0.123

SSBP3 (UniProt Q9BWW4)
inactive: [1] -0.113 | [2] -0.031 | [3] 0.062 | [4] -0.06 | [5] -0.005

STK3 isoform 2 (UniProt Q13188)
inactive: [1] -0.031 | [2] -0.042 | [3] -0.108 | [4] 0.01 | [5] -0.073

SLC25A32 (UniProt Q9H2D1)
inactive: [1] 0.032 | [2] 0.014 | [3] 0.016 | [4] -0.053 | [5] -0.06
